Compounds with a hit are over-represented: about 1.3% of the library has one in this group of screens.
C2C12 statin: suppression of simvastatin myotoxicity | hit rate 0.78% among 330,000 | rescue of ATP level, % at 7.49 µM | C2C12 myotubes + simvastatin, ATP luminescence, 48 h; scaled: DMSO 0, geranylgeraniol control 100;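 active means mean ATP rescue above about 67%, or every replicate alone reaching that limit, limit read from the data, passing the limit was not always enough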;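 further: myotubes were challenged with 10 µM simvastatin during compound exposure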
HIF activator: HIF pathway transcriptional activation | activation, % at 7.5 µM (by protocol) | U2OS HRE-luciferase reporter, luminescence; normalized: DMSO 0%, desferrioxamine 100% | hit rate 0.32% among 300,000;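 active means mean activation of at least 10% of the iron chelator positive control signal, with at least half of replicates also reaching 10%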
Rce1 inh: blocks yeast Ras-converting enzyme. hit rate 0.27% among 290,000. Q03530. calls only. yeast membranes, quenched prenylated peptide cleavage fluorescence. AID 2563;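 active means fall in fluorescence gain of 50% or more versus controls, with final raw signal at or below 3038400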
Target sequence (Q03530 whole entry, looked up): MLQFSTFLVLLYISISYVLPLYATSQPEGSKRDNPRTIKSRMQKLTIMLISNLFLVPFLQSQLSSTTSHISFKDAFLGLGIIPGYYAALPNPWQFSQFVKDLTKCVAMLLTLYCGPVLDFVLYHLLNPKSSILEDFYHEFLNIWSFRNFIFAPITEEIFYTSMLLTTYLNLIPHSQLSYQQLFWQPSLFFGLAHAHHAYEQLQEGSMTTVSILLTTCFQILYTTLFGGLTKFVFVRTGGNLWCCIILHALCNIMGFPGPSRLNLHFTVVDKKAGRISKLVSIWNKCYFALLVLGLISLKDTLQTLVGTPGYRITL
AI-2 QS mod: modulators of Vibrio harveyi AI-2 quorum sensing system; Vibrio harveyi JMH597 AI-2 luminescence/OD600 ratio, 9 h; active compounds read low; strain lacks LuxN and CqsS sensors; 0 = neutral-control median; hit rate 0.4% among 300,000; activity change, % at 7.5 µM; in the data active means activity change below about -75%, passing the limit was not always enough;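 further: luminescence divided by OD600 gain over 9 h not by final OD600 alone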
PGC1a acetyl inh: lowers PGC1a acetylation signal in U2OS cells | AlphaScreen anti-acetyl-lysine; with virally co-expressed GCN5 acetyltransferase | inhibition, % at 15.6 µM | hit rate 0.17% among 350,000 | AID 651687;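 active means every replicate shows inhibition of at least 40%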
Hits are given with their value; - = inactive; ? = inconclusive; . = not tested or not shown; + = active, no number.

SMILES	C2C12 statin	HIF activator	Rce1 inh	AI-2 QS mod	PGC1a acetyl inh
CC(C)c1cn(CC[C@@H]2CC[C@@H](NC(=O)C3CC3)[C@@H](CO)O2)nn1	-	.	.	.	-
COC(=O)CCC(=O)NNC(=O)c1cccc(Br)c1	.	-	-	-	.
Cc1ccc(S(=O)(=O)Nc2ccc3c(c2)C(=O)N([C@H](C)CO)C[C@H](C)[C@@H](CN(C)S(=O)(=O)c2ccc(F)cc2)O3)cc1	-	.	.	.	-
Cc1cc(C)c(Nc2ncccc2C(=O)O)c(C)c1	.	-	-	-	.
CO[C@@H]1CN(C)C(=O)c2cc(NS(=O)(=O)c3cn(C)cn3)ccc2OC[C@H](C)N(CCC(F)(F)F)C[C@@H]1C	-	.	.	.	-
COc1ccc2c3c(n(C)c2c1)[C@H](CO)N(S(C)(=O)=O)CC31CCN(Cc2nccs2)CC1	.	.	.	.	-
CCOC(=O)CN1CC23C=CC(O2)C(C(=O)NC2CCCC2)C3C1=O (configuration not stated)	-	-	-	-	-
O=C1CCCC2=C1C(c1ccco1)Nc1ccc3ccccc3c12 (configuration not stated)	95	-	-	-	-
COc1ccccc1C(=O)NCC(=O)OC(C)C(=O)NC(=O)NC1CCCCC1 (configuration not stated)	87	-	-	-	-
O=c1c2c3c(sc2nc2n1CCC2)CCCC3	-	-	-	-	-
CCNC(=O)COc1cccc(C(=O)NCc2ccccc2)c1	.	75.4	-	-	.
C[C@H]1CN([C@@H](C)CO)C(=O)c2cccc(NC(=O)Nc3ccc4c(c3)OCO4)c2O[C@@H]1CN(C)CC1CCCCC1	86.1	.	.	.	-
Cc1ccc(Nc2cc(C)nn2-c2nc(C)cc(=O)[nH]2)cc1	.	216	-	-160	-
COC(=O)NC(=S)Nc1ccc(Oc2ccc(Cl)cc2)c(Cl)c1	-	-	-	-	-
O=C(/C=C/c1ccc[nH]1)c1ccc(F)cc1	.	-	-	-	.
CCOc1ccccc1OCCN1CCC(Cc2ccccc2)CC1	-	-	-	-	-
COc1ccc2c3c(n(C)c2c1)[C@H](CO)N(C)CC31CCN(CC2CC2)CC1	.	.	.	.	-
COc1ccccc1-c1c(C)oc2c(CN3CCOCC3)c(O)ccc2c1=O	-	-	?	-	-
CC1CSc2nc3sc4c(c3c(=O)n21)CCCC4 (configuration not stated)	141	-	-	-	-
COc1ccc(NC(=O)Nc2ccc3c(c2)CC(=O)N([C@@H](C)CO)C[C@H](C)[C@@H](CN(C)C(=O)Nc2ccc4c(c2)OCO4)O3)cc1	-	.	.	.	-
O=C(NCCCN1CCC(Cc2ccccc2)CC1)C1CCN(S(=O)(=O)N2CCOCC2)CC1	90	.	.	.	-
Cc1ccccc1C(=O)Nc1nnc(-c2ccc(F)cc2)o1	-	-	-	-82	-
CCC(=O)N1C[C@H]2[C@@H](c3ccccc31)[C@H](CO)N2C(=O)Nc1ccccc1F	-	.	.	.	-
O=C(O)CCSSCCC(=O)O	-	.	.	.	-
COc1ccc(CN(C)C[C@@H]2Oc3c(NC(=O)C4CCCCC4)cccc3C(=O)N([C@@H](C)CO)C[C@@H]2C)cc1	-	.	.	.	-
SMILES	C2C12 statin	HIF activator	Rce1 inh	AI-2 QS mod	PGC1a acetyl inh
Cc1cc2ncn(/N=C/c3ccc(-c4ccccc4)o3)c2cc1C	146	-	-	-	-
c1ccc(-c2csc3nnc(SCc4ccc5c(c4)OCCO5)n23)cc1	157	-	-	-	-
Cc1cc2ncn(/N=C/c3cccnc3)c2cc1C	-	-	-	-	-
O=C(Nc1ccc(S(=O)(=O)NC2=NCCCCC2)cc1)c1cccs1	-	.	.	.	-
N#Cc1nc(-c2cccs2)oc1NCc1ccccc1Cl	-	-	-	-	-
Nc1c(C(=O)Nc2cccc(C(=O)O)c2)sc2nc3c(cc12)CCCC3	-	-	+	-	-
CC1(C)CCCN(C(=O)c2coc(=O)c(Br)c2)C1	-	-	+	-	-
COc1ccc(/C=C/C(=O)Nc2ccc(OC)nc2)cc1	84	-	.	-	-
Cc1ccc(S(=O)(=O)Nc2ccc3c(c2)C(=O)N([C@@H](C)CO)C[C@H](C)[C@@H](CN(C)Cc2ccc(C(F)(F)F)cc2)OCCCC[C@H](C)O3)cc1	.	.	.	.	-
CCCC(=O)Nc1ccc(NC(=O)c2cccs2)cn1	-	-	.	.	-
O=C(CCl)Nc1cc(SCC(O)CO)cc([N+](=O)[O-])c1 (configuration not stated)	.	-	-	-	53
COc1ccc2[nH]c(=O)c(CN(CCc3ccccc3)C(C)=O)cc2c1	114	-	-	-	-
Cc1ccc(NC2=CC(=O)CC(C)(C)C2)cc1F	-	-	-	-	-
Cn1nc(-c2ccc(Cl)cc2)nc2c(=O)n(C)c(=O)nc1-2	.	-	-	-77	.
Cc1ccc(S(=O)(=O)CCC(=O)Nc2cccc(Cl)c2)cc1	108	-	-	-	-
O=C(COc1ccccc1)N1CCN(c2nnc(-c3ccccc3)c3ccccc23)CC1	79.2	-	-	-	.
CO[C@H]1CN(C)C(=O)c2ccc(NC(=O)c3ccc(-c4ccccc4)cc3)cc2OC[C@@H](C)NC[C@H]1C	-	.	.	.	-
COc1ccc(-c2[nH]ncc2CNCC(C)(C)N2CCOCC2)cc1F	88	-	-	-	-
CCOc1cc(S(=O)(=O)N(Cc2ccccc2)Cc2ccccc2)c(OCC)cc1-n1cnnn1	-	-	+	-	-
Cc1ccc(-c2csc3nc4c5ccccc5c(NCCCN5CCOCC5)nn4c(=O)c23)cc1	.	-	-	-	.
COc1ccc(N=Nc2ccc(O)c3ncccc23)cc1	.	92	-	-	-
COc1ccc(/C=N/NC(=O)c2ccc(CN3C(=O)c4cccc5cccc3c45)cc2)cc1O	.	-	-	-	.
Cc1ccc(-c2csc3nc4c5ccccc5c(NCCCN(C)C)nn4c(=O)c23)cc1	-	-	+	-	-
O=C(NC(=S)Nc1ccccc1N1CCCCC1)c1cccs1	.	-	-	-	.
CCOCCOC(=O)C(C)Oc1ccc(Oc2nc(Cl)ccc2Cl)cc1 (configuration not stated)	.	-	-	-	88.5
O=C(c1ccccn1)N1CC(=O)N2[C@H](CO)[C@H](c3ccc(C#Cc4ccccc4)cc3)[C@H]2C1	.	.	.	.	-
C[C@H](CO)N1C[C@H](C)[C@@H](CN(C)C(=O)Cc2ccncc2)Oc2cc(C#CC3CCCC3)ccc2S1(=O)=O	-	.	.	.	-
CC(C)CC#Cc1ccc2c(c1)O[C@@H](CN(C)Cc1ccccc1)[C@H](C)CN([C@@H](C)CO)S2(=O)=O	.	.	.	.	-
C[C@H]1CN([C@@H](C)CO)C(=O)c2cccc(NC(=O)Nc3ccc(C(F)(F)F)cc3)c2O[C@@H]1CN(C)Cc1ccc(C(=O)Nc2ccccc2N)cc1	.	.	.	.	-

Source: PubChem
